Screens deposited in PubChem by several laboratories.
Rv3671c protease = Rv3671c (M. tuberculosis) protease inhibition; P9WHR9; inhibition, % at 5.96 µM; hit rate 0.048% among 320,000; AID 2606; in the data active = inhibition above about 38%;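 also: extracellular domain of Rv3671c used as enzyme; 0% = enzyme with DMSO and 100% = no enzyme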
Target sequence (P9WHR9 whole entry, looked up, the tested form may be a part): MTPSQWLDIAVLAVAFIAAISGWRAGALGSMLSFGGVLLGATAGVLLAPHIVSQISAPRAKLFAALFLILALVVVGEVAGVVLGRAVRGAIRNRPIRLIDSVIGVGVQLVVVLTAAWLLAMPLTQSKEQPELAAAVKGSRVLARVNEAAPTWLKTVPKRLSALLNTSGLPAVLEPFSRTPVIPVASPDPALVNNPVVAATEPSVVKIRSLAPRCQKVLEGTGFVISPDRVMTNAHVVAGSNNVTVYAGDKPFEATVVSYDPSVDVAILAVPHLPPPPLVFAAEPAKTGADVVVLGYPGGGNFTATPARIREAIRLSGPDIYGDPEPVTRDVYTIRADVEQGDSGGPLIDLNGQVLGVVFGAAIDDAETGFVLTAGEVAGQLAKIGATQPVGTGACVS
Mtb UGM inh = inhibitors of M. tuberculosis UDP-galactopyranose mutase; purified UGM, fluorescence polarization probe displacement; inhibition, % at 10 µM; hit rate 0.06% among 320,000; in the data active = inhibition above about 10%, passing the limit was not always enough; inconclusive = no clear call, values can overlap the other calls
FadD28 FP inh = M. tuberculosis FadD28 bisubstrate binding inhibition; FadD28 bisubstrate probe binding, fluorescence polarization; inhibition, % at 12.5 µM; hit rate 0.22% among 360,000; AID 588549; in the data active = inhibition above about 8.5%, passing the limit was not always enough; inconclusive = no clear call, values can overlap the other calls
Y pestis TopoI = Y. pestis Topo-I inhibition via cleavage products. Y. pestis Topo-I cleavage product accumulation, plate reader. activity, % at 10 µM. hit rate 0.064% among 360,000. AID 504884; in the data active = activity above about 50%, passing the limit was not always enough; inconclusive = no clear call, values can overlap the other calls
PfHsp40 rescue = rescue of PfHsp40-mediated yeast toxicity; S. cerevisiae expressing PfHsp40, growth rescue, ATP luminescence; AID 504582; growth rescue, % at 12.5 µM; hit rate 0.68% among 340,000; in the data active = growth rescue above about 28%, passing the limit was not always enough; inconclusive = no clear call, values can overlap the other calls;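 also: yeast W303a lacking pdr1 and pdr3 grown in galactose medium; growth measured after three days at 30 °C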
Mtb betalactam = beta-lactam sensitization of Mtb H37Rv; M. tuberculosis H37Rv growth with meropenem, percent inhibition; hit rate 0.27% among 330,000; inhibition, % at 25 µM; call rule not given here;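 also: growth measured after seven days incubation then overnight dye step; 0% = bacteria only wells and 100% = bacteria with antibiotic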
An asterisk follows results filed as active; u = inconclusive; x = not tested or not shown. Hits are enriched below; roughly 0.98% of the tested compounds scored in any of these assays.

SMILES	Rv3671c protease	Mtb UGM inh	FadD28 FP inh	Y pestis TopoI	PfHsp40 rescue	Mtb betalactam
Cc1cc(C)nc(SCc2cc(=O)c(OC(=O)c3ccc(Cl)c([N+](=O)[O-])c3)co2)n1	6	1	-3	6	1	3
O=[N+]([O-])c1ccccc1S(=O)c1ccccc1[N+](=O)[O-]	x	x	-4	x	x	x
CCN1C(=O)NC(=O)/C(=C\c2cn(CC(=O)O)c3ccccc23)C1=O	-13	0	x	x	x	1
S=C1NC[C@H](Cc2ccccc2)N1CCCCC1CCCCC1	2	-2	-2	28	64*	-2
CCc1ccc(/C=C/C(=O)C2C(=O)c3ccccc3C2=O)cc1	7	3	13*	0	0	98
O=C(Nc1nccs1)c1ccc(-c2ccc([N+](=O)[O-])cc2)o1	1	20*	0	-3	0	-5
O=C(O)CCC(=O)Nc1ccc(C(=O)OCC(=O)c2ccc(Cl)cc2)cc1	-4	-1	15*	1	0	4
CC(C)NC(=O)c1ccccc1NC(=O)C(C)Oc1ccccc1 (configuration not stated)	6	0	0	-3	72*	1
c1ccc(COc2ccc(OCCn3cncn3)cc2)cc1	-6	0	-1	8	0	26
COc1ccc(NC(=O)Nc2cccc([N+](=O)[O-])c2)cc1Cl	-15	-3	16*	-18	-1	-2
COc1cccc(OC)c1C(=O)NC(=S)NNC(=O)[C@H]1C[C@@H]1c1ccccc1	7	5	-4	-2	1	-7
CCCCN(CCCC)C(=O)C1(P(=O)(c2ccccc2)c2ccccc2)CCC1	4	-1	-12	55*	0	-10
CN(CCCC1CCCC1)C(=O)c1cc(COc2c(F)cccc2F)on1	-5	1	-1	39	3	2
Cc1ccccc1OCCn1cc(C(=S)N2CCN(C)CC2)c2ccccc21	1	-1	-3	25	0	4
CCN(CC)S(=O)(=O)c1ccc(N2CCOCC2)c(NC(=O)c2ccc(=O)[nH]c2)c1	-3	-3	-3	-3	-2	3
O=C(NCCn1cc(SCc2ccccc2)c2ccccc21)c1ccccc1F	6	0	0	50*	0	4
N#C/C(=C\c1cccs1)c1nc2ccccc2[nH]1	-13	0	-5	5	6	-4
O=C(CSc1ccc(-c2ccccn2)nn1)N1CCc2ccccc21	-5	2	-2	-4	224*	1
CCOC(=O)[C@@H]1[C@H]2COc3cc(OC)ccc3[C@H]2N2C(=O)N(c3ccc(C(F)(F)F)cc3)C(=O)[C@]12C	-70	-2	-2	-2	193*	100
O=C(/C=C/[C@H]1O[C@@H](n2cnc3c(NC(=O)c4ccccc4)ncnc32)[C@H](O)[C@@H]1O)NCCCN1CCCC1=O	x	x	-9	x	x	x
Cc1ccc(C(=O)NN2C(=O)/C(=C/c3cccn3C)SC2=S)cc1	-10	7	13*	7	3	x
Cc1cc2nc(NC(=O)C3(C)CCCN(C(C)C)C3)[nH]c2cc1C (configuration not stated)	x	x	-3	1	x	x
Cc1nc(SCc2ccc(OCCC(C)C)cc2)n[nH]1	11	0	-3	11	301*	14
Cc1cccc(NC(=O)CN2C(=O)N/C(=C/c3ccc(C)o3)C2=O)c1	-2	1	3	-4	0	0
CCCCCCCCCCOC(=O)Cn1c(COc2ccc(Cl)cc2)[n+](C)c2ccccc21	1	0	-41	3	7	92
SMILES	Rv3671c protease	Mtb UGM inh	FadD28 FP inh	Y pestis TopoI	PfHsp40 rescue	Mtb betalactam
CCOc1ccc(/C=C2\SC(=S)N(NS(=O)(=O)c3ccccc3)C2=O)cc1OC	-6	-3	5	14	60*	1
O=C(N/N=C/c1c[nH]c2ccccc12)c1sc2ccccc2c1Cl	15	2	1	-7	u	1
COc1ccc(CNc2ncnc3c2[nH]c2cc(OC)c(OC)cc23)cc1	16	1	10*	-24	-2	96
CCCCNc1c(-c2cccc(-c3ccc(OC)cc3)c2)nc2cc(C)ccn12	1	-2	-4	24	8	98
O=C1CC(=Nc2ccc([N+](=O)[O-])cc2)NN1c1c(Cl)cc(Cl)cc1Cl	x	x	15*	-11	x	x
CCN(CC)C(=O)Cn1cc(C=C2C(=O)N(C)C(=O)N(C)C2=O)c2ccccc21	7	-1	2	-2	0	4
Cc1cccc(NC(=S)NNC(=O)c2cc3c(s2)CCC(C)C3)c1C (configuration not stated)	4	0	3	5	31*	10
O=C(c1ccc([N+](=O)[O-])c(CS(=O)(=O)c2ccc(Cl)cc2)c1)N1CCCC1	-1	-1	-3	-17	41*	-1
C=C(C)C1Cc2nc(N)nc(C)c2C1 (configuration not stated)	0	0	-1	1	-1	-5
O=C(Nc1ccc(OC(F)F)c(Cl)c1)Nc1ccc2c(c1)OCO2	-1	0	-3	2	-1	10
COCCNC(=O)Cn1cc(C=C2C(=O)NC(=O)NC2=O)c2ccccc21	2	42*	0	-1	-2	-1
Cc1cc(Cl)ccc1C(O)c1ncc(-c2ccc(F)cc2)[nH]1 (configuration not stated)	x	x	-2	-1	x	x
O=C(C1COc2ccccc2O1)N1CCN(c2ccccc2Cl)CC1 (configuration not stated)	5	1	0	3	35*	-1
Cc1ccc(C)c(C(O)c2ncc(-c3ccccc3Cl)[nH]2)c1 (configuration not stated)	x	x	-3	-6	x	x
COc1ccc2[nH]c3c(c2c1)CCN1C(=O)N([C@@H](C)C(=O)NCCc2ccc(F)cc2)C(=O)[C@]31C	-11	3	-1	24	58*	5
CCNC(=S)N/N=C/c1cn(Cc2ccc(F)cc2)c2ccccc12	10	0	-2	-8	3	6
O=C1CC(O)(C(F)F)Oc2ccc3ccccc3c21 (configuration not stated)	-9	u	1	-1	0	52
Cc1nc(N)sc1C(=O)N/N=C/c1ccccc1[N+](=O)[O-]	-2	3	-1	u	x	5
C=CCC1c2cccc(C(=O)O)c2C(=O)N1c1ccc(Cl)cc1 (configuration not stated)	0	0	-1	4	133*	58
CCN(Cc1cnn(C)c1)C(=O)c1ccc2nc(Cc3ccccc3F)oc2c1	x	x	-2	20	x	x
CC(=O)Nc1cc(S(=O)(=O)Nc2ccccc2)c(C)cc1C	-2	-1	0	-3	0	1
